One experiment has as its system HCC-2998 colon. Kind of experiment: NCI-60 one-dose screen, 48 h (100 = growth as untreated, 0 = no growth, -100 = all killed). The settings on record: 10 µM unless noted.
A further experiment has as its system KM12 colon. The description is as above. The settings on record: 10 µM unless noted.

Compounds without any hit were thinned out: in the full panel of roughly 83,000, 20% have a hit.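 Cells were grown in 96-well plates and exposed to the test compound at a single concentration for 48 hours; results are reported as percent growth, with values below 10 considered active.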 Unmarked numbers belong to inactive results. The source made the active and inactive calls.

Take `CC1=C(CO)C2=C(C)C3(CC3)[C@@](C)(O)C(=O)C2=C1`: the growth in the experiment on HCC-2998 colon is -76.7% (active); with KM12 colon, 12.4%.

As for `O=C1c2ccccc2C(=O)C(Cl)C1Cl` (stereo unspecified), the growth with HCC-2998 colon is 111%; with KM12 colon, 56.8%.

On to `C[C@H]1CCC/C=C/[C@@H]2C[C@H](O)C[C@H]2[C@H](O)/C=C/C(=O)O1`, for which the growth in the experiment on HCC-2998 colon is -49.5% (active); in the experiment on KM12 colon, -59.8% (active).

Consider `CCCCCCCCCCCC1CCCC(C)N1` (stereo unspecified), for which the growth with HCC-2998 colon was -72.4% (active); with KM12 colon, 44%.

Regarding `CN1CCN(c2ccc([N+](=O)[O-])c3no[n+]([O-])c23)CC1`, the growth in the experiment on KM12 colon is -82.8% (active).

Take `COc1ccc(OC)c(/C=C/[N+](=O)[O-])c1`: the growth was -82.4% (active) with HCC-2998 colon and 11.7% in the experiment with KM12 colon.

The values are drawn from PubChem BioAssay (NCI).
